# TTR transcr act = TTR transcription activation, primary screen. SH-SY5Y TTR promoter Gaussia luciferase, luminescence; 100% = recombinant luciferase protein wells. activation, % at 16.7 µM. hit rate 1.3% among 92,000;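 active = activation above the mean of all tested compounds plus 3 SD, cut at about 9.5% in these data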;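 note: cells exposed to compounds for one day before reading; 0% = median of all test compound wells on the plate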
# HuH7 TTR inh = HuH7 TTR transcription inhibition, counter-screen | shares compounds with TTR transcr act | HuH7 TTR promoter-Gaussia luciferase reporter, luminescence | inhibition, % at 16.7 µM | hit rate 4% among 1,100 | AID 1117279;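 active = average inhibition above the solvent-only control wells' mean plus 3 SD, cut at about 15% in these data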;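 note: 0% = cells with DMSO only and 100% = cells with inhibitor control FD; inhibitors lower well luminescence so higher value means more inhibition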
# TTR up confirm = human TTR transcription activation, confirmation; shares compounds with TTR transcr act; activation, % at 16.7 µM; 1,100 tested, under 10 active; SHSY5Y TTR promoter Gaussia luciferase, luminescence; 100% = purified Lucia enzyme wells, no cells;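 active = mean activation above a set limit taken from the earlier primary screen, cut at about 11% in these data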;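 note: 0% = DMSO-treated cells and 100% = recombinant Lucia luciferase without cells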
# * = called active by the depositor. Only a selection was taken, and hits are over-represented in it overall.
SMILES,TTR transcr act,others
Cc1csc(C(=O)NCC(=O)NNC(=O)c2cccc(Cl)c2)c1,0,
COc1ccc(S(=O)(=O)NC2CC2)cc1Cl,2,
COc1ccc(C)cc1NC(=O)C1CCC(CNc2c(N3CCOCC3)c(=O)c2=O)CC1 (centres undefined),0,
CCOc1nc(C)ccc1-c1noc(-c2cccnc2)n1,-1,
CC(C)N1CCCCC(NC(=O)c2ccccc2)C1=O (centres undefined),1,
COc1ncnc2c1ncn2CCCNCCCN1CCCC1=O,15*,HuH7 TTR inh=-7;TTR up confirm=1
COC(=O)c1ccc2nc(-c3ccc(F)cc3)c(Cc3ccccc3)n2c1,-2,
CNc1cncc(-c2cccc(NS(C)(=O)=O)c2)n1,-2,
O=C(Nc1ccccc1)Nc1csc2ccccc12,-1,
O=C(N/N=C/c1ccc(O)c(O)c1)N/N=C/c1ccc(O)c(O)c1,11*,HuH7 TTR inh=-10;TTR up confirm=-1
O=C(Nc1ccc2c(c1)OCO2)C1CC(=O)N(CCc2ccccc2)C1 (centres undefined),-2,
CCN(CC)S(=O)(=O)c1ccc(OC)c(NS(=O)(=O)c2cccc(C(=O)O)c2)c1,-1,
CCC(C)c1ccccc1NC(=O)C(C)OC(=O)CN1C(=O)NC(C)(C)C1=O (centres undefined),1,
C[C@@H]1CN([C@H](C)CO)C(=O)CCCn2nncc2CO[C@@H]1CN(C)C(=O)C1CCCCC1,0,
COC(=O)[C@]12CCCCC=C1N(Cc1ccc(OC)cc1)C(=O)[C@@H]2CC(=O)NCCc1ccccc1OC,2,
CC(C)C(C)(C#N)NC(=O)CSc1ncnc2sc(-c3ccccc3)cc12 (centres undefined),-1,
Cc1ccnc(NS(=O)(=O)c2ccc(NC(=O)C3CC3)cc2)n1,5,
COc1cccc(CC2(CO)CCCN(Cc3cn[nH]c3-c3ccccc3)C2)c1 (centres undefined),10*,HuH7 TTR inh=-18;TTR up confirm=2
O=C(Nc1ccc([N+](=O)[O-])cc1)NN1CCCCCC1,0,
C[C@@H]1CCN(C2CC2)S(=O)(=O)c2ccc(N3CC[C@H](O)C3)cc2O1,0,
O=C(Nc1cccc(C(=O)Nc2ccc(Br)cc2)c1)c1ccccc1,2,
CCOC(=O)C1C(=O)CC(C)(O)C(C(=O)OCC)C1c1ccc(Br)cc1 (centres undefined),-1,
Cc1cccc(C(=O)Nc2c(C(=O)N(C)C)cnn2-c2ccccc2)c1,11*,HuH7 TTR inh=-13;TTR up confirm=-1
O=S(=O)(Oc1ccccc1-c1ccccc1)c1ccccc1,-1,
CN(C)N=Nc1ccc(-c2cn(Cc3ccccc3)cn2)cc1,-1,
SMILES,TTR transcr act,others
N#CCc1cccnc1Sc1ccc(Cl)cc1,1,
Cc1nc(SCc2nc3ccc([N+](=O)[O-])cc3[nH]2)c2oc3ccccc3c2n1,0,
COC(=O)[C@H](CCSC)NC(=O)Nc1ccc(C(C)C)cc1,-1,
CC(=O)NC(CC(=O)NNC(=O)c1cccs1)c1ccccc1 (centres undefined),2,
CCc1ccccc1NC(=O)c1ccc(OCc2c(C)noc2C)cc1,49*,HuH7 TTR inh=-12;TTR up confirm=1
COc1cccc(C(=O)Nc2nnc(Cc3ccc(OC)c(OC)c3)s2)c1,-1,
O=C(N/N=C\C=C\c1ccco1)c1cc(-c2ccc3ccccc3c2)n[nH]1,3,
C#CCN1c2ccccc2Sc2cccnc21,5,
COc1ccc(/C=C/c2nnc(NC(=O)COc3cccc(C)c3)s2)cc1,1,
CCOC(=O)[C@@]12CCCC=C1N(CCc1ccc(Cl)cc1)C(=O)[C@H]2CC(=O)N1CCC(c2ccccc2)CC1,0,
C[N+]1(C2CCC3CCCC2C3O)CCCCC1 (centres undefined),0,
CCN(C(=O)CN1C(=O)S/C(=C\C=C\c2ccccc2)C1=O)C1CCS(=O)(=O)C1 (centres undefined),0,
CCCC/C=C1/[C@H](c2ccccc2)N(C)C2=N[C@@H](c3ccccc3)CC(=O)N21,1,
COC(=O)c1ccc(CSc2ccccc2NC(=S)Nc2cccc(C(F)(F)F)c2)o1,1,
COc1cccc(CNC(=O)COC(=O)c2ccc(-c3ccc(O)cc3)cc2)c1,1,
c1ccc2cc(Cn3ccc4ccc(-c5ccc6cc[nH]c6c5)cc43)ccc2c1,0,
COc1ccc2cc3c(N)nn(C(=O)c4ccc(Cl)c([N+](=O)[O-])c4)c3nc2c1,-1,
Cc1cccc2cc(C3CC(c4cccs4)=NN3S(C)(=O)=O)c(Cl)nc12 (centres undefined),4,
Cc1cc(-c2ccccc2)nc(Oc2ccc(C(C)(C)C)cc2)c1S(C)(=O)=O,-2,
Cc1nc2ccccc2n1CC(=O)OCC(=O)N1CCC(C)CC1,2,
COc1ccc(Cc2c(-c3ccccc3)nc3c4ccccc4ccn23)c(C)c1,1,
CN(C)S(=O)(=O)c1cc(NC(=O)CSc2cccc[n+]2[O-])ccc1Cl,1,
CCOc1cc(C(=O)NCCc2ccc(S(N)(=O)=O)cc2)cc(OCC)c1OCC,19*,HuH7 TTR inh=0;TTR up confirm=1
CC(=O)c1ccc([C@H](O)[C@H](C)C(=O)N(C)c2ccccc2)cc1,2,
CCOC(=O)N1CCN(C(=O)CNC(=O)c2nn(-c3ccc(OC)cc3)c(=O)c3ccccc23)CC1,15*,HuH7 TTR inh=-18;TTR up confirm=1
SMILES,TTR transcr act,others
Cc1nn2c3ccccc3n(CCN3CCCCC3)c2nc1=O,11*,HuH7 TTR inh=-9;TTR up confirm=-1
COC(=O)[C@]1(C)N[C@H](CN(C)S(=O)(=O)c2ccccc2)[C@@H]2C(=O)N(Cc3ccccc3)C(=O)[C@@H]21,2,
CN(C(=O)c1cccc(NC(=O)Cc2ccc(NC(=O)C3CCN(C(=O)CCc4ccccc4)CC3)cc2)c1)C1CC1,1,
O=C(NCC(c1ccccc1)c1ccccc1)[C@H](Cc1c[nH]c2ccccc12)NC1(C(=O)NC2CCCCC2)CCCCCC1,-1,
CCOC(=O)N1CCN(C(=O)C[C@H]2C[C@@]3(C(=O)OC)C(=C[C@H](C4CCCC4)O[C@@H]3C)N(Cc3ccc(Cl)cc3Cl)C2=O)CC1,1,
CNC(=O)CN(Cc1ccccc1)S(=O)(=O)c1ccccc1,2,
CCCCn1c(N)c(N(CC(C)C)C(=O)Cn2c(=O)oc3ccccc32)c(=O)[nH]c1=O,-1,
CC1=CC(=O)C(C2CCCCC2)=C/C1=N\OS(=O)(=O)c1ccccc1,1,
O=C(NC(=O)c1ccccc1F)OCc1ccc(Cl)cc1Cl,20*,HuH7 TTR inh=-14;TTR up confirm=1
Nc1nnnn1CC(=O)N/N=C/c1cccs1,36*,HuH7 TTR inh=-8;TTR up confirm=1
COc1ccc(S(=O)(=O)NC(C)C(=O)Nc2ccccc2F)cc1 (centres undefined),0,
O=C(O)CCn1[nH]c(=O)ccc1=O,27*,HuH7 TTR inh=-9;TTR up confirm=1
CCC1(c2ccccc2)SC(=O)NC1=O (centres undefined),-1,
Cc1ccc(S(=O)(=O)NC[C@@H]2C[C@H](c3ccccc3)ON2S(=O)(=O)c2ccc(C)cc2)cc1,10*,HuH7 TTR inh=-10;TTR up confirm=-1
CCCC1(c2ccccc2)NC(=O)NC1=O (centres undefined),3,
COC(=O)c1cnn(-c2ccc(F)cc2F)c1/C=N/NC(=S)Nc1ccccc1,-1,
O=C(CSc1nc2ccccc2o1)NCC1CCCO1 (centres undefined),0,
CC/C(=N\NC(=O)c1ccc2c(c1)OCO2)c1ccccc1,0,
COc1ccc(N(C(=O)c2ccco2)C(C(=O)NC2CCCCC2)c2ccccc2)cc1 (centres undefined),-1,
COc1cc(/C=C/C(=O)NC(C)C2CC3CCC2C3)cc(OC)c1OC (centres undefined),-3,
CC(=O)OCCN(C)c1cc(SC(C)C)c2nonc2c1[N+](=O)[O-],18*,HuH7 TTR inh=1;TTR up confirm=0

# Compound activity (PubChem)
